Reference: PubChem BioAssay (NCATS)
Records with an inconclusive call do not appear. Values without a mark were called inactive. Active and inactive are the calls of the source. Unless noted, calls follow the shape of the full dose curve.

test: S16 Schwann cell PMP22 intronic element firefly luciferase assay (AID 624032; active = well fitted inhibition curve with a large enough effect; also: nearly all actives have a fitted effect of over 30% in size;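 as to activity change, negative = inhibition: plate controls were DMSO for no effect and PTC124 positive control mean for full effect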); conditions: S16 rat Schwann cells, PMP22 element FLuc, 24 h; series mostly up to 57.5 µM; activity change, negative = inhibition: at the top concentration
In short: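 Luciferase reporter of PMP22 intronic-element expression in stably transfected S16 rat Schwann cells, read by ONE-Glo luminescence after 24 h compound exposure at 37 C. Activity scaled between DMSO (0%) and positive-control PTC124; concentration-effect curves quality-classified.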
Potency is read from the fitted curve at half-maximal effect.

SMILES | activity change, negative = inhibition | Potency
Cc1cc(C(=O)NNCc2ccccc2)no1 | 24.1% [at 25.7 µM] | 
CCOC(C)=O | -5.46% | 
CN(C)CCCN1c2ccccc2C(C)(C)c2ccccc21 | -7.48% | 
C=CCSSSCC=C | -29.2% | 
COC(F)(F)C(Cl)Cl | 13.1% | 
Nc1c(Br)cc(Br)cc1CNC1CCC(O)CC1 (stereo unspecified) | 11% | 
CCCCC(CC)COC(=O)CC(C(=O)OCC(CC)CCCC)S(=O)(=O)O (stereo unspecified) | 13.7% | 
IC(I)I | 4.39% | 
O=S(=O)(O)O | 1.73% | 
Cc1c(C)c2c(c(C)c1O)CC[C@@](C)(CCC[C@H](C)CCC[C@H](C)CCCC(C)C)O2 | 1.31% | 
O=C(Nc1ccc(Br)cc1)c1cc(Br)c(Br)s1 | 105% | 
CCOc1ccc2c(c1)C(C)=CC(C)(C)N2 | -7.44% | 
CC1=C(/C=C/C(C)=C/C=C/C(C)=C/C=C/C=C(C)/C=C/C=C(C)/C=C/C2=C(C)C(=O)CCC2(C)C)C(C)(C)CCC1=O | -18% | 
CC[C@@]1(O)C(=O)OCc2c1cc1n(c2=O)Cc2cc3c([N+](=O)[O-])cccc3nc2-1 |  | 0.203 µM (active)
CC[N+](C)(C)Cc1ccccc1Br | -1.86% [at 25.7 µM] | 
NC(=O)c1ncn(C2OC(CO)C(O)C2O)n1 (stereo unspecified) | 14% | 
COC(=O)[C@H]1[C@H]2C[C@@H]3c4[nH]c5ccccc5c4CCN3C[C@H]2C[C@@H](OC(=O)c2cc(OC)c(OC)c(OC)c2)[C@@H]1OC |  | 0.907 µM (active)

SMILES | activity change, negative = inhibition | Potency
CC1=CCC(C(C)(C)O)CC1 (stereo unspecified) | -24.5% | 
CC(Cc1ccc(O)c(O)c1)C(C)Cc1ccc(O)c(O)c1 (stereo unspecified) |  | 8.09 µM (active)
CC1(C)S[C@@H]2[C@H](NC(=O)[C@@H](NC(=O)N3CCNC3=O)c3ccccc3)C(=O)N2[C@H]1C(=O)O | 14.6% [at 25.7 µM] | 
CCNC(=O)[C@@H]1CCCN1C(=O)[C@H](CCCN=C(N)N)NC(=O)[C@H](CC(C)C)NC(=O)[C@@H](Cc1c[nH]c2ccccc12)NC(=O)[C@H](Cc1ccc(O)cc1)NC(=O)[C@H](CO)NC(=O)[C@H](Cc1c[nH]c2ccccc12)NC(=O)[C@H](Cc1cnc[nH]1)NC(=O)[C@@H]1CCC(=O)N1 |  | 4.55 µM (active)
CC1(C)C(C=C(Cl)Cl)C1C(=O)OCc1cccc(Oc2ccccc2)c1 (stereo unspecified) | 6.25% | 
CCC(=O)NCCC1CCc2ccc3c(c21)CCO3 (stereo unspecified) | -17.2% | 
O=C1CSC2(CCN(CCCN3c4ccccc4Sc4ccc(Cl)cc43)CC2)N1 |  | 32.2 µM (active)
CCCCCCCCCCCC[n+]1ccc2ccccc2c1 |  | 0.907 µM (active)
C[C@H]1C[C@H]2[C@@H]3CCC4=CC(=O)C=C[C@]4(C)[C@@]3(F)[C@@H](O)C[C@]2(C)[C@@]1(O)C(=O)CO | -0.0785% | 
CC(=O)Oc1cc(C)c(OC(C)=O)c2ccccc12 |  | 28.7 µM (active)
Cc1ccccc1OCC(O)CNCCOc1ccc(C(N)=O)cc1 (stereo unspecified) | 22.9% | 
CCCCC/C=C\C/C=C\CCCCCCCC(=O)O | -10% | 
CC(O)CO (stereo unspecified) | 11% | 
O=CCCCC=O | -16.2% | 
CN1Cc2c(N)cccc2C(c2ccccc2)C1 (stereo unspecified) | 10.3% | 
C#C[C@]1(O)CC[C@H]2[C@@H]3CCC4=CCCC[C@@H]4[C@H]3C(=C)C[C@@]21CC | -54.6% | 

test: S16 Schwann cell PMP22 intronic element beta-lactamase assay (AID 624044); conditions: S16 rat Schwann cells, PMP22 element beta-lactamase FRET, 24 h; series mostly up to 38.3 µM; ratio activity, negative = inhibition: at the top concentration; also: nearly all actives have a fitted effect of over 15% in size;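 as to ratio activity, negative = inhibition: 0% = DMSO and -100% = potassium clavulanate positive control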
In short: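 Beta-lactamase reporter under a PMP22 intronic regulatory element in stable S16 rat Schwann cells; 24 h compound exposure. 460 nm blue signal normalized between DMSO (0%) and potassium clavulanate, with 535 nm FRET tracking viability; curves classed by r2 and response.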

SMILES | ratio activity, negative = inhibition | Potency
Cc1cc(C(=O)NNCc2ccccc2)no1 | 1.77% [at 17.1 µM] | 
CCOC(C)=O | 0.295% | 
CN(C)CCCN1c2ccccc2C(C)(C)c2ccccc21 | -0.531% | 
C=CCSSSCC=C | -4.19% | 
COC(F)(F)C(Cl)Cl | 0.38% | 
Nc1c(Br)cc(Br)cc1CNC1CCC(O)CC1 (stereo unspecified) | -5.91% | 
CCCCC(CC)COC(=O)CC(C(=O)OCC(CC)CCCC)S(=O)(=O)O (stereo unspecified) | -1.6% | 
IC(I)I | 3.66% | 
O=S(=O)(O)O | -1.65% | 
Cc1c(C)c2c(c(C)c1O)CC[C@@](C)(CCC[C@H](C)CCC[C@H](C)CCCC(C)C)O2 | -6.63% | 
O=C(Nc1ccc(Br)cc1)c1cc(Br)c(Br)s1 | -18% | 
CCOc1ccc2c(c1)C(C)=CC(C)(C)N2 | -0.479% | 
CC1=C(/C=C/C(C)=C/C=C/C(C)=C/C=C/C=C(C)/C=C/C=C(C)/C=C/C2=C(C)C(=O)CCC2(C)C)C(C)(C)CCC1=O | 3.3% | 
CC[C@@]1(O)C(=O)OCc2c1cc1n(c2=O)Cc2cc3c([N+](=O)[O-])cccc3nc2-1 |  | 1.41 µM (active)
CC[N+](C)(C)Cc1ccccc1Br | 0.991% [at 17.1 µM] | 
NC(=O)c1ncn(C2OC(CO)C(O)C2O)n1 (stereo unspecified) | -20% | 
COC(=O)[C@H]1[C@H]2C[C@@H]3c4[nH]c5ccccc5c4CCN3C[C@H]2C[C@@H](OC(=O)c2cc(OC)c(OC)c(OC)c2)[C@@H]1OC |  | 3.98 µM (active)

SMILES | ratio activity, negative = inhibition | Potency
CC1=CCC(C(C)(C)O)CC1 (stereo unspecified) | 2.74% | 
CC(Cc1ccc(O)c(O)c1)C(C)Cc1ccc(O)c(O)c1 (stereo unspecified) |  | 22.4 µM (active)
CC1(C)S[C@@H]2[C@H](NC(=O)[C@@H](NC(=O)N3CCNC3=O)c3ccccc3)C(=O)N2[C@H]1C(=O)O | -3.07% [at 17.1 µM] | 
CCNC(=O)[C@@H]1CCCN1C(=O)[C@H](CCCN=C(N)N)NC(=O)[C@H](CC(C)C)NC(=O)[C@@H](Cc1c[nH]c2ccccc12)NC(=O)[C@H](Cc1ccc(O)cc1)NC(=O)[C@H](CO)NC(=O)[C@H](Cc1c[nH]c2ccccc12)NC(=O)[C@H](Cc1cnc[nH]1)NC(=O)[C@@H]1CCC(=O)N1 |  | 22.4 µM (active)
CC1(C)C(C=C(Cl)Cl)C1C(=O)OCc1cccc(Oc2ccccc2)c1 (stereo unspecified) | -7.76% | 
CCC(=O)NCCC1CCc2ccc3c(c21)CCO3 (stereo unspecified) | -4.66% | 
O=C1CSC2(CCN(CCCN3c4ccccc4Sc4ccc(Cl)cc43)CC2)N1 | -26.2% | 
CCCCCCCCCCCC[n+]1ccc2ccccc2c1 |  | 19.9 µM (active)
C[C@H]1C[C@H]2[C@@H]3CCC4=CC(=O)C=C[C@]4(C)[C@@]3(F)[C@@H](O)C[C@]2(C)[C@@]1(O)C(=O)CO | 0.681% | 
CC(=O)Oc1cc(C)c(OC(C)=O)c2ccccc12 | -9.91% | 
Cc1ccccc1OCC(O)CNCCOc1ccc(C(N)=O)cc1 (stereo unspecified) | -2.28% | 
CCCCC/C=C\C/C=C\CCCCCCCC(=O)O | -10.2% | 
CC(O)CO (stereo unspecified) | 1.44% | 
O=CCCCC=O | 1.89% | 
CN1Cc2c(N)cccc2C(c2ccccc2)C1 (stereo unspecified) | -2.47% | 
C#C[C@]1(O)CC[C@H]2[C@@H]3CCC4=CCCC[C@@H]4[C@H]3C(=C)C[C@@]21CC | -5.9% | 
